High-throughput results (PubChem)
Hits are enriched below; roughly 6% of the tested compounds scored in any of these assays.
Tau fluor cs = counter-screen for tau fibril formation inhibitors; Potency, µM (titrated, usually from 57.7 µM), without a hit: at the top dose activity change, negative = decrease; 0.93% of 280,000 active; AID 1463; tau K18 P301L Alexa594 fluorescence, heparin fibrillization; also: nearly all actives have a fitted effect of over 55% in size
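Human tau K18 P301L (15 uM unlabeled, 0.24 uM Alexa 594-labeled) in 100 mM sodium acetate pH 7 with 20 uM heparin, 6 hr at 37 C. ThT 30 uM added, 1 hr ambient; Alexa 594 FP and total fluorescence read at 555/632 nm.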
PLK1 PBD block = blocks phosphopeptide binding to human PLK1 polo-box domain | Plk1 PBD binding of FITC phosphopeptide, fluorescence polarization | Potency, µM, without a hit: max response, negative = inhibition, hits mostly inhibitors | 2.8% of 360,000 active | AID 720504; also: series mostly up to about 57 µM; nearly all actives have a fitted effect of over 65% in size
VDR inhibitor = inhibitors of human vitamin D receptor; P11473; VDR-SRC2-3 peptide fluorescence polarization, 2 h; Potency, µM, inactives show max response, negative = inhibition, hits mostly inhibitors; 0.93% of 400,000 active; AID 504847
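Reagent solutions, kept cold and dark, are dispensed first; compounds are then pinned in at 23 nl, plates briefly spun, and incubated 2 h at ambient temperature. Inhibition of VDR–SRC2-3 peptide binding is read by fluorescence polarization.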
Tau ThT inhib = tau fibrillization inhibition (ThT binding). P10636. recombinant tau K18 P301L (four-repeat tau fragment), heparin-induced fibrillization, ThT fluorescence. Potency, µM (top dose mostly 57.4 µM), for inactives: at the top dose activity, negative = inhibition, hits mostly inhibitors. 2.1% of 270,000 active. AID 1460; also: nearly all actives have a fitted effect of over 55% in size
Target sequence (P10636 561-689 P618L limits assumed): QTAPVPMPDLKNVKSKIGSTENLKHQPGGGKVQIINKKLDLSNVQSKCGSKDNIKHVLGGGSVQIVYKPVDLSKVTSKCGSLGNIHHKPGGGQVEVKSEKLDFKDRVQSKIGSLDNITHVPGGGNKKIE
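Recombinant human tau K18 fragment […] carrying P301L, 15 uM unlabeled plus 0.24 uM Alexa 594-labeled, was fibrillized with 20 uM heparin in 100 mM sodium acetate pH 7 for 6 hr at 37 C; 30 uM ThT fluorescence read after 1 hr.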
Sfp inh = blocks B. subtilis Sfp PPTase activity; Q9F4F7; AID 1490; Potency, µM, for inactives: largest response in the series, negative = inhibition, usual class: inhibitors; Biochemical Sfp PPTase activity, qHTS; 3.5% of 310,000 active;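 also: the enzyme is Sfp with the accession as filed and its product quenches rhodamine fluorescence; 0% = enzyme reaction without inhibitor and -100% = no enzyme wells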
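Compounds were incubated with enzyme (final 15 nM) for 15 min at room temperature before substrate addition started the reaction. Fluorescence at 525 nm excitation, 598 nm emission was recorded immediately and after 30 minutes.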
Tau FP inhib = inhibitors of human tau fibril formation. P10636. K18 P301L tau heparin fibrillization, Alexa594 FP, 6 h. Potency, µM (highest dose often 57.7 µM), inactives show at the highest dose activity, negative = inhibition, usual class: inhibitors. 0.39% of 280,000 active. AID 1468; also: nearly all actives have a fitted effect of over 55% in size
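Quantitative HTS format: compounds meet 15 uM recombinant K18 P301L tau and Alexa 594-tau tracer in 100 mM sodium acetate pH 7; 20 uM heparin triggers fibrillization at 37 C over 6 hr; FP gives the signal.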
An asterisk follows results filed as active; ? = inconclusive; · = not tested or not shown; ! = repeats disagree; [ ] = remark or other dose. Calls follow the shape of the dose curve; as a rule, active = well fitted curve in the direction sought with a large enough effect; inconclusive = small, poorly fitted or top-dose-only effect, or another doubt; inactive = no such curve, though single readings can be large; an effect the other way counts as inactive or inconclusive. Unless noted, % is scaled to controls: 0 for no effect and ±100 for the full control effect; potency is read from the fitted curve at half-maximal effect.

SMILES	Tau fluor cs	PLK1 PBD block	VDR inhibitor	Tau ThT inhib	Sfp inh	Tau FP inhib
COc1ccc(-c2[nH]ncc2Oc2ccccc2OC)c(O)c1	25µM*[quencher]	-2%	12%	-11%	7%	14%
COc1ccc(-c2cc(-c3n[nH]c(=S)n3-c3cc(OC)ccc3OC)[nH]n2)cc1	-7%	-25%	-20%	-9%	?	2%
COCc1cc(C)nc(SCC(=O)c2ccc(O)c(O)c2)c1C#N	?	-28%	3%	?	56µM*	2%
CCCCCCCCCCCCCCCC(=O)OC[C@@H](COP(=O)([O-])OCC[N+](C)(C)C)OC(=O)CCCCCCCCCCCCCCC	·	·	9%	·	4%	·
Cc1c(Cl)cccc1NC(=O)c1ccc(NC(=O)N2CCSc3ncccc32)cc1	-8%	·	16%	-17%	·	0%
N#CC1=C(N)OC(c2ccccc2)=C(C#N)C1c1ccc2c(c1)OCO2 (stereo not drawn)	-27%	12µM*	3%	?	11%	-13%
Cc1ccc(-c2onc(C)c2C)cc1S(=O)(=O)NCc1cccs1	-18%	·	17%	-5%	·	-5%
O=C(NC(CSC(=O)c1ccccc1)C(=O)O)OCc1ccccc1 (stereo not drawn)	·	-11%	-17%	·	·	·
Cc1ccc(S(=O)(=O)N2CCC[C@H]2C(=O)OCC(=O)c2ccc3c(c2)NC(=O)CO3)cc1	-8%	27µM*	?	5%	4%	3%
O=C(CC1SC(=Nc2ccccc2)N(CCc2c[nH]c3ccccc23)C1=O)Nc1ccccc1F (stereo not drawn)	13µM*[quencher]	-11%	-20%	-15%	?	-6%
COc1ccccc1-c1noc(CCC(=O)Nc2cccnc2)n1	·	-9%	·	·	·	·
CC1=C(C(=O)O)N2C(=O)C(NC(=O)c3ccc(F)cc3)C2SC1 (stereo not drawn)	·	24µM*	-19%	·	·	·
Cc1ccc(S(=O)ONc2cccc(NOS(=O)c3ccc(C)cc3)c2)cc1 (stereo not drawn)	·	-7%	·	·	·	·
O=C(NCCN1CCCCC1)c1cc(Cl)ccc1Cl	·	-7%	7%	·	10%	·
Cc1n[nH]c(=O)c2c(NC(=O)CSc3ccc(F)cc3)oc(C)c12	·	?	-3%	·	·	·
COc1ccc(OC)c(NC(=O)c2nnn(CC(=O)Nc3ccc(C(C)C)cc3)c2N)c1	14µM*[quencher]	·	-1%	?	·	-13%
O=C1C=CC(=O)N1N(c1ccccc1)c1ccccc1	3%	4.7µM*	13µM*	-10%	32µM*	0%
Cc1ccc(NC(=O)N2CCc3c(sc4c3CCCC4)C2c2ccccc2)cc1F (stereo not drawn)	-10%	·	-6%	2%	·	-7%
COc1ccc(C(=O)NCCNc2ccc([N+](=O)[O-])cc2)cc1	-4%	-6%	7%	?	21%	10%
CNc1nc(OCC(F)(F)F)nc(N2CCOCC2)n1	0%	6.7µM*	-17%	1%	-1%	0%
O=C1/C(=C\c2cccnc2)SC(=S)N1C1CCS(=O)(=O)C1 (stereo not drawn)	-2%	-19%	-8%	?	79µM*	-2%
CC(C)(C)OC(=O)N1CCN(c2ccc([N+](=O)[O-])cc2)CC1	-14%	0%	-22%	4µM*	4%	-2%
O=C(Nc1ccc(F)cc1)C(c1ccccc1OC(F)(F)F)N1CCN(c2cccc(C(F)(F)F)n2)CC1 (stereo not drawn)	·	-23%	·	·	·	·
COCCn1nnnc1C(c1cc2cccc(C)c2[nH]c1=O)N1CCN(c2ccccc2F)CC1 (stereo not drawn)	-2%	-28%	6%	?	14µM*	1%
O=c1cc(N2CCCCC2)c(-c2ccccc2)nn1Cc1c(Cl)cccc1Cl	-5%	27µM*	-18%	-18%	?	-1%
O=C(/C=C/[C@H]1O[C@@H](n2ccc(=O)[nH]c2=O)[C@H](O)[C@@H]1O)NCC1CCCO1 (stereo partly drawn)	·	-15%	·	·	·	·
